The values that follow come from PubChem BioAssay (EPA / NIEHS).

Structures are written as SMILES. Calls of active or inactive are those of the source. The calls were made as follows: active = hit-call score of the fitted dose curve at least 0.9, where 1 is the maximum; inactive = score below 0.9.

As usually defined, the AC50 is the concentration at which the activity in the assay is half-maximal.

Read-out in test [1]: Urokinase-type plasminogen activator receptor (uPAR), PLAUR (gene 5329)
Nature of the test: BSK_CASM3C_uPAR: BioMAP Diversity Plus: CASM3C Assay for Urokinase-type plasminogen activator receptor (uPAR) Biomarker Activity (AID 2283054).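 Also: cell-surface uPAR protein level quantified by ELISA.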 The following applies: primary human coronary artery smooth muscle cells; actives raise or lower the signal.

Read-out in test [2]: Vascular cell adhesion molecule 1 (VCAM1), VCAM1 (gene 7412)
Nature of the test: BSK_CASM3C_VCAM1: BioMAP Diversity Plus: CASM3C Assay for Vascular cell adhesion molecule 1 (VCAM1) Biomarker Activity (AID 2283055).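 Also: VCAM-1 protein level quantified by ELISA on the cells.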 The settings on record: primary human coronary artery smooth muscle cells; actives raise or lower the signal.

Read-out in test [3]: Epidermal growth factor receptor (EGFR), EGFR (gene 1956)
Kind of test: BSK_hDFCGF_EGFR: BioMAP Diversity Plus: hDFCGF Assay for Epidermal growth factor receptor (EGFR) Biomarker Activity (AID 2283057). The settings on record: primary human foreskin fibroblasts; actives raise or lower the signal. Summed up:
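Dosing human primary skin fibroblasts, then measuring surface EGFR by ELISA at 24 h, gives the endpoint; gains and losses relative to DMSO were fitted in both directions.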

Test [4] is described as follows: BSK_hDFCGF_Proliferation: Cell Proliferation Assessment in the BioMAP Diversity Plus: hDFCGF Assay (AID 2283059).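 Also: curves fitted for both rise and fall of signal versus DMSO baseline.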 The following applies: primary human foreskin fibroblasts. Summed up:
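Sub-confluent human foreskin fibroblast cultures receive test chemical […]. Relative cell number is quantified by sulforhodamine B staining (0.1%, after 10% TCA fixation) at 560 nm, with bidirectional fitting referenced to DMSO.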

Read-out in test [5]: Macrophage colony-stimulating factor (MCSF), CSF1 (gene 1435)
Kind of test: BSK_hDFCGF_MCSF: BioMAP Diversity Plus: hDFCGF Assay for Macrophage colony-stimulating factor (MCSF) Biomarker Activity (AID 2283060). The settings on record: primary human foreskin fibroblasts; actives raise or lower the signal. Summed up: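 Human foreskin primary fibroblasts were treated with test chemical for 24 h, and M-CSF was then measured by ELISA. Data were fitted bidirectionally against DMSO as the negative control and activity baseline.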

The nature of test [6]: BSK_hDFCGF_SRB: Viability Assessment in the BioMAP Diversity Plus: hDFCGF Assay (AID 2283061).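 Also: cells exposed to compound for 24 h before the read.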 The following applies: primary human foreskin fibroblasts. Summed up:
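Human foreskin primary fibroblasts were treated with compound and assessed 24 h after dosing. Total protein was measured by sulforhodamine B staining (0.1% SRB after 10% TCA fixation, 560 nm read) as a cytotoxicity marker, with bidirectional fitting against DMSO baseline.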

Read-out in test [7]: TIMP metallopeptidase inhibitor 1 (TIMP1), TIMP1 (gene 7076)
Nature of the test: BSK_hDFCGF_TIMP1: BioMAP Diversity Plus: hDFCGF Assay for TIMP metallopeptidase inhibitor 1 (TIMP1) Biomarker Activity (AID 2283062). The settings on record: primary human foreskin fibroblasts; actives raise or lower the signal. The gist of the method: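 Primary human foreskin fibroblasts in the hDFCGF system were dosed with compound for 24 h, then TIMP-1 was measured by ELISA. Activity was fitted bidirectionally relative to DMSO control; parallel SRB staining assessed cytotoxicity.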

Read-out in test [8]: Monokine induced gamma interferon (MIG), CXCL9 (gene 4283)
Kind of test: BSK_hDFCGF_MIG: BioMAP Diversity Plus: hDFCGF Assay for Monokine induced gamma interferon (MIG) Biomarker Activity (AID 2283063). The following applies: primary human foreskin fibroblasts; actives raise or lower the signal. The gist of the method:
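ELISA read-out of MIG from primary human dermal fibroblasts 24 h post-dosing. Gain or loss of signal fitted bidirectionally, DMSO as baseline.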

Read-out in test [9]: Matrix Metallopeptidase 1 (MMP1), MMP1 (gene 4312)
Nature of the test: BSK_hDFCGF_MMP1: BioMAP Diversity Plus: hDFCGF Assay for Matrix Metallopeptidase 1 (MMP1) Biomarker Activity (AID 2283064). The settings on record: primary human foreskin fibroblasts; actives raise or lower the signal. The gist of the method:
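MMP1 levels quantified by ELISA 24 h after dosing human dermal fibroblast cultures, with parallel SRB total-protein staining for overt cytotoxicity. Data fitted in both directions against DMSO baseline.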

Read-out in test [10]: Vascular cell adhesion molecule 1 (VCAM1), VCAM1 (gene 7412)
Kind of test: BSK_hDFCGF_VCAM1: BioMAP Diversity Plus: hDFCGF Assay for Vascular cell adhesion molecule 1 (VCAM1) Biomarker Activity (AID 2283065).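 As to AC50: VCAM-1 protein level quantified by ELISA after 24 h chemical exposure.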 The settings on record: primary human foreskin fibroblasts; actives raise or lower the signal. The gist of the method:
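Primary human foreskin fibroblasts (hDFCGF system) were dosed with chemical and VCAM-1 was measured by ELISA 24 h later. Bidirectional curve fitting used DMSO as negative control and activity baseline.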

Read-out in test [11]: Plasminogen activator inhibitor-1 (PAI1), SERPINE1 (gene 5054)
Nature of the test: BSK_hDFCGF_PAI1: BioMAP Diversity Plus: hDFCGF Assay for Plasminogen activator inhibitor-1 (PAI1) Biomarker Activity (AID 2283066). The following applies: primary human foreskin fibroblasts; actives raise or lower the signal. Summed up: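 Fibroblasts from human foreskin were treated with test chemical. After 24 h, PAI-1 was measured by ELISA. Activity was fitted in both directions relative to DMSO.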

Read-out in test [12]: Intercellular Adhesion Molecule 1 (ICAM1), ICAM1 (gene 3383)
Kind of test: BSK_KF3CT_ICAM1: BioMAP Diversity Plus: KF3CT Assay for Intercellular Adhesion Molecule 1 (ICAM1) Biomarker Activity (AID 2283067). The following applies: primary human keratinocytes with fibroblasts; actives raise or lower the signal. Summed up:
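Human keratinocyte plus foreskin fibroblast primary co-culture was exposed to chemical for 24 h. ICAM-1 was then quantified by ELISA, and the data were fit bidirectionally against DMSO as the negative control and baseline.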

Read-out in test [13]: Interferon-gamma inducible Protein 10 (IP10), CXCL10 (gene 3627)
Nature of the test: BSK_KF3CT_IP10: BioMAP Diversity Plus: KF3CT Assay for Interferon-gamma inducible Protein 10 (IP10) Biomarker Activity (AID 2283068). The following applies: primary human keratinocytes with fibroblasts; actives raise or lower the signal. Summed up:
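ELISA read-out of IP-10 after 24 h chemical dosing of human skin primary co-culture (keratinocytes, foreskin fibroblasts). Gain or loss of signal relative to DMSO, bidirectional curve fit.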

Test [14] can be described thus: BSK_KF3CT_SRB: Viability Assessment in the BioMAP Diversity Plus: KF3CT Assay (AID 2283069). The following applies: primary human keratinocytes with fibroblasts. The gist of the method:
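Cytotoxicity was gauged by SRB staining (0.1% SRB, 10% TCA fixation, 560 nm) of parallel cultures at 24 h. The cells were primary human skin keratinocytes co-cultured with fibroblasts, and activity was fitted in both directions against DMSO.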

Read-out in test [15]: Interleukin-1 alpha (IL1a), IL1A (gene 3552)
Kind of test: BSK_KF3CT_IL1a: BioMAP Diversity Plus: KF3CT Assay for Interleukin-1 alpha (IL1a) Biomarker Activity (AID 2283070). The following applies: primary human keratinocytes with fibroblasts; actives raise or lower the signal. The gist of the method: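 IL-1a was detected by ELISA 24 h after chemical treatment of a co-culture of human skin keratinocytes and foreskin fibroblasts. Gain or loss of signal was fitted against the DMSO baseline.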

Read-out in test [16]: TIMP metallopeptidase inhibitor 2 (TIMP2), TIMP2 (gene 7077)
Kind of test: BSK_KF3CT_TIMP2: BioMAP Diversity Plus: KF3CT Assay for TIMP metallopeptidase inhibitor 2 (TIMP2) Biomarker Activity (AID 2283071). The following applies: primary human keratinocytes with fibroblasts; actives raise or lower the signal. The gist of the method:
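Chemicals were dosed onto human skin primary co-cultures of keratinocytes and foreskin fibroblasts, and TIMP-2 was measured by ELISA after 24 hours. Activity in either direction was fitted relative to DMSO.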

Read-out in test [17]: Transforming growth factor beta 1 (TGFb1), TGFB1 (gene 7040)
Nature of the test: BSK_KF3CT_TGFb1: BioMAP Diversity Plus: KF3CT Assay for Transforming growth factor beta 1 (TGFb1) Biomarker Activity (AID 2283072). The settings on record: primary human keratinocytes with fibroblasts; actives raise or lower the signal. Summed up: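 KF3CT co-culture (keratinocytes + fibroblasts), 24 h exposure → TGF-b1 ELISA → bidirectional fit, DMSO = baseline. Parallel SRB total-protein staining (0.1% SRB, 10% TCA fixation, 560 nm) for cytotoxicity.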

Read-out in test [18]: C-C motif chemokine 2 (Homo sapiens) (UniProt P13500)
Nature of the test: BSK_KF3CT_MCP1: BioMAP Diversity Plus: KF3CT Assay for Monocyte Chemoattractant Protein 1 (MCP1/CCL2) Biomarker Activity (AID 2283073). The following applies: primary human keratinocytes with fibroblasts; actives raise or lower the signal. Summed up:
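Human keratinocyte plus foreskin fibroblast primary co-culture exposed to chemical for 24 h. MCP-1 levels measured by ELISA. Bidirectional curve fitting relative to DMSO negative control as baseline.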

Read-out in test [19]: Interleukin-8 (IL8), CXCL8 (gene 3576)
Nature of the test: BSK_hDFCGF_IL8: BioMAP Diversity Plus: hDFCGF Assay for Interleukin-8 (IL8) Biomarker Activity (AID 2283058). The settings on record: primary human foreskin fibroblasts; actives raise or lower the signal. Summed up:
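hDFCGF human dermal fibroblasts; 24 h chemical exposure; IL-8 by ELISA; bidirectional curve fit vs DMSO baseline; gain or loss of signal scored.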

As for `O=Cc1cccc(Oc2ccccc2)c1`, the result in test [1], in [2], in test [3], in [4], in [5] and in [6] was inactive. In addition, the result in test [7], in test [8], in test [9], in [10], in test [11] and in test [12] was inactive. For the same compound, the result in test [13], in test [14], in [15], in [16], in test [17] and in test [18] was inactive.

For the compound `C(=NC1CCCCC1)=NC1CCCCC1`, the AC50 in [1] was 26.8 µM (active); in [2], 20 µM (active); in test [19], 32.4 µM (active); in [4], 20 µM (active); in test [5], 20 µM (active); in test [7], 14.9 µM (active). Also, the AC50 in test [8] is 26.8 µM (active); in [9] it was 32.7 µM (active); in [10], 10.7 µM (active); in test [11], 20 µM (active); in test [12], 20 µM (active); in test [13], 14.9 µM (active). The AC50 in test [14] is 15 µM (active); in [15] it was 17.2 µM (active); in [16], 20 µM (active); in test [17], 9.13 µM (active); in test [18] it was 29.4 µM (active). In addition, in test [3], the outcome was inactive.

Regarding `CC(C)(C)CC(C)(C)c1ccc(O)cc1`, the half-maximal activity concentration (AC50) was 14.8 µM (active) in test [1]; 12 µM (active) in test [2]; 20 µM (active) in test [3]; 10.6 µM (active) in test [19]; 8.07 µM (active) in [4]; 7.74 µM (active) in [5]. Besides, the AC50 in test [7] is 8.77 µM (active); in test [8], 9.02 µM (active); in test [9], 6.98 µM (active); in [10], 10.8 µM (active); in test [11], 8.03 µM (active); in test [12], 11.3 µM (active). Moreover, the half-maximal activity concentration (AC50) was 10.1 µM (active) in test [13]; 6.93 µM (active) in test [14]; 7.85 µM (active) in test [15]; 7.95 µM (active) in [16]; 6.72 µM (active) in test [18].

As to `COP(=S)(OC)Oc1c(Cl)cc(C)cc1Cl`, the outcome in test [1], in [2], in test [3], in test [4], in [5] and in [7] was inactive. Also, the outcome in test [8], in test [9], in test [11], in test [12], in test [13] and in test [14] was inactive. Further, the outcome in test [15], in test [16], in [17] and in test [18] was inactive. The AC50 in test [10] is 20 µM (active).

As for `ClC(Cl)=C(Cl)C(Cl)=C(Cl)Cl`, the outcome in [1], in test [3], in test [19], in test [5], in [8] and in [10] was inactive. The half-maximal activity concentration (AC50) is 20 µM (active) in [2]; 29.4 µM (active) in test [4]; 20 µM (active) in test [7]; 32 µM (active) in [9]; 0.435 µM (active) in test [11]; 32.4 µM (active) in test [12]. For the same compound, the AC50 is 36.3 µM (active) in test [13]; 34.1 µM (active) in test [14]; 20 µM (active) in test [15]; 26.9 µM (active) in test [16]; 29.2 µM (active) in test [17]; 20 µM (active) in [18].
